Assay outcomes deposited in PubChem by Broad Institute.
PrP 5UTR inh: inhibition of PrP 5' UTR reporter expression | cell-based PrP 5' UTR mRNA reporter, plate reader | inhibition, % (test concentration not listed) | 340,000 compounds, 0.35% hits | AID 488862, 2010; in the data active = inhibition above about 52%; also: 0 = median of the neutral control wells
PfHsp40 rescue: rescue of yeast from PfHsp40 toxicity, primary screen, S. cerevisiae, ATP luminescence; S. cerevisiae expressing PfHsp40, growth rescue; growth rescue, % at 12.5 µM; 340,000 compounds, 0.68% hits; in the data active = growth rescue above about 28%, passing the limit was not always enough;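 also: yeast W303a lacking pdr1 and pdr3 grown in galactose medium; growth measured after three days at 30 °C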
FadD28 binding: inhibitors of FadD28 bisubstrate probe binding, primary screen, biochemical, fluorescence polarization, single point | inhibition, % at 12.5 µM | 360,000 compounds, 0.22% hits | AID 588549, 2011; in the data active = inhibition above about 8.5%, passing the limit was not always enough
Y pestis TopoI: Yersinia pestis topoisomerase I inhibitors, primary screen, biochemical, cleavage product accumulation, plate reader, single point. Y. pestis Topo-I cleavage product accumulation. activity, % at 10 µM. 360,000 compounds, 0.064% hits; in the data active = activity above about 50%, passing the limit was not always enough
Mtb BioA inh: M. tuberculosis BioA enzyme inhibitors, primary screen, biochemical, plate reader, single point, HTS; purified M. tuberculosis BioA enzyme; 360,000 compounds, 0.096% hits; 7,8-diaminopelargonic acid synthase BioA (Mycobacterium tuberculosis); inhibition, % at 9.99 µM; in the data active = inhibition above about 40%
Numbers without * were called inactive; . = not tested or not shown. An excerpt weighted towards active compounds, which were near 1.1% of everything screened.

SMILES	PrP 5UTR inh	PfHsp40 rescue	FadD28 binding	Y pestis TopoI	Mtb BioA inh
Cc1ccc(-c2nnc3n2N=C(c2ccccc2Br)CS3)cc1	1	19	-8	59*	2
O=C(c1cnc2ccc3ccccc3c2c1)c1cc(F)ccc1O	-24	84*	-1	13	.
O=C1[C@@H]2[C@H](C(=O)N1O)[C@H]1C=C[C@@H]2C1	4	34*	-2	2	-2
Cc1ccc(N2NC(=O)/C(=C/c3ccc(-c4ccc(Cl)c(C(=O)O)c4)o3)C2=O)cc1C	-38	-1	0	-8	-1
CCCS(=O)(=O)N1CCC(C(=O)NC2CCCC(C)C2C)CC1 (configuration not stated)	1	-1	0	-4	-1
CCn1c(SCC(=O)Nc2cc(C)on2)nnc1-c1cccc(C)c1	-47	1	.	11	6
C[C@@H]1CN([C@@H](C)CO)C(=O)c2cccc(NS(=O)(=O)c3cccs3)c2O[C@@H]1CN(C)S(C)(=O)=O	.	.	.	.	0
Cc1ccc(O)c(N=Cc2cc(Cc3ccccc3)cc([N+](=O)[O-])c2O)c1	-26	124*	2	-12	.
C[C@H]1CN([C@@H](C)CO)C(=O)c2cc(C3=CCCC3)cnc2O[C@H]1CN(C)C(=O)Nc1cccc(F)c1	.	.	.	.	5
C/C=C/c1cnc2c(c1)C(=O)N([C@@H](C)CO)C[C@H](C)[C@H](CN(C)C(=O)Cc1ccccc1)O2	.	.	.	.	1
O=C(C[C@@H]1CC[C@@H]2[C@H](COC[C@H](O)CN2C(=O)c2ccncc2)O1)NC1CCC1	.	.	.	.	-1
COc1cccc(Nc2nc(-c3ccccc3)nc3ccccc23)c1	11	38*	-2	-33	-2
CC=Cc1ccc2n(c1=O)C[C@H]1[C@H](CO)[C@@H](C(=O)N3CCCCC3)N(C(=O)CC)[C@@H]21 (mixture of isomers)	.	.	.	.	-1
Cc1cccc(NC(=O)CN2C(=O)S/C(=C\c3ccc(O)c([N+](=O)[O-])c3)C2=O)c1	2	0	85*	-8	.
CCCC1CC(C)(c2csc(Nc3ccc(OCC)cc3)n2)OC1=O (configuration not stated)	-13	50*	-2	-7	-1
O=C(NNC(=O)c1cc2ccccc2cc1O)Nc1ccc(Br)cc1	-18	36*	-1	-18	1
COc1ccc(OC)c2c1C(=O)C(Cl)=C(Cl)C2=O	-6	613*	-1	0	-2
O=C(O)/C(=C\c1ccccc1OC(F)F)c1ccc(-c2ccccc2)cc1	-9	1	1	12	5
O=C(O)/C(=C\c1ccc(F)cc1)c1ccc(-c2ccccc2)cc1	-15	512*	-1	-7	.
COc1ccc(CN(C)C[C@@H]2OCCCC[C@@H](C)Oc3ccc(NC(=O)CCCN(C)C)cc3C(=O)N([C@H](C)CO)C[C@@H]2C)cc1	.	.	.	.	0
O=C(CSc1ccc(-c2ccccn2)nn1)N1CCCC1	-13	91*	0	-1	.
Cn1c(=N)n(CC(=O)c2ccccc2)c2ccccc21	.	.	-1	4	1
Cc1ccc(C)c(-c2cc(C(=O)NNC(=S)NCC(C)C)c3ccccc3n2)c1	-20	82*	-3	-1	.
NC(=O)c1c(Br)n(C2OC(CO)C(O)C2O)c2ncnc(N)c12 (configuration not stated)	16	-2	-1	3	.
Cc1cc(Cl)ccc1OCc1n[nH]c(=S)n1C1CCCCC1	-19	80*	-6	11	4
SMILES	PrP 5UTR inh	PfHsp40 rescue	FadD28 binding	Y pestis TopoI	Mtb BioA inh
NS(=O)(=O)c1ccc(Nc2nc(-c3ccc(O)cc3O)cs2)cc1	-15	-1	40*	-39	.
COc1ccc(CN2CCN(c3ccc(F)cc3)CC2)c(OC)c1OC	-25	0	-3	-5	.
Cc1ccc(N2CC(C(=O)N3CCC(C(=O)Nc4ccc(Br)cc4)CC3)CC2=O)cc1 (configuration not stated)	-2	1	-1	25	3
COCCNC(=O)C[C@@H]1C=C[C@@H](NS(=O)(=O)c2ccc(C)cc2)[C@@H](CO)O1	.	.	.	.	-3
O=C1CCCc2c1ccc1ccccc21	-19	29*	-4	4	-1
C[C@@H]1CN([C@H](C)CO)C(=O)c2cc(NC(=O)Nc3ccccc3)ccc2O[C@@H]1CN(C)S(=O)(=O)c1ccc(Cl)cc1	.	.	.	.	-2
O=C(N/N=C/C(Cl)=C\c1ccccc1)c1cnccn1	-15	0	-1	-7	45*
CC(C)(C)c1ccc(-c2cc(-c3ccccc3O)[nH]n2)cc1	42	34*	-7	-12	-2
C[C@@H]1CCCCO[C@@H](CN(C)C(=O)NC2CCCCC2)[C@H](C)CN([C@H](C)CO)C(=O)c2cc(NC(=O)Cc3ccccc3)ccc2O1	.	.	.	.	-2
CCc1sc(C(=O)Nc2nc(-c3ccccn3)cs2)cc1C	19	441*	-5	-7	1
CCN=c1scc(-c2ccco2)n1/N=C/c1ccc(OC)c(O)c1	-226	3	9.4*	4	-1
CO[C@@H]1CN(C)C(=O)c2cc(NS(=O)(=O)c3c(C)noc3C)ccc2OC[C@@H](C)NC[C@@H]1C	.	.	.	.	1
O=[N+]([O-])c1cccc(/C=N/n2c(C3CCCCC3)n[nH]c2=S)c1	0	0	18*	-1	.
COC(=O)c1[nH]c2cccc(OC)c2c1NC(=O)CCN1CCSCC1	-11	0	-3	-11	.
CCOC(=O)C(C)/C(C)=N/NC(=O)c1cc2ccccc2cc1O (configuration not stated)	-27	156*	-3	-13	.
CSC1=N/C(=C\c2cccnc2)C(=O)N1c1ccccc1	-20	-2	-4	-2	.
C[C@@H]1CCCCO[C@H](CN(C)C(=O)Nc2ccc(F)cc2)[C@@H](C)CN([C@H](C)CO)C(=O)c2cc(NC(=O)Nc3ccc(F)cc3)ccc2O1	.	.	.	.	0
O=C(NCc1ccccc1)c1ccc2nccnc2c1	-21	31*	-2	-4	1
O=C(NC(=S)Nc1ccc(CN2CCCCC2)cc1)c1ccco1	-33	128*	1	5	.
